{"source": "PubChem BioAssay (NCATS)", "note": "Values without a mark were called inactive. Results filed as inconclusive are left out. Active and inactive are the calls of the source. Calls come from the whole dose curve; as a rule, active = well fitted curve in the direction sought with a large enough effect; inconclusive = small, poorly fitted or top-dose-only effect, or another doubt; inactive = no such curve, though single readings can be large; an effect the other way counts as inactive or inconclusive."}
{"target": "Luciferin 4-monooxygenase (Photinus pyralis) (UniProt P08659)", "test": "Primary firefly luciferase (FLuc) qHTS assay for identification of artifact compounds. (AID 1845220); note: nearly all actives have a fitted effect of over 60% in size;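 for activity change, negative = inhibition: plate controls were DMSO vehicle for no effect and no enzyme for full effect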", "conditions": "purified firefly luciferase, luminescence, 5 min; series mostly up to 54.1 µM; activity change, negative = inhibition: at the top concentration", "outline": "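Compounds sat 15 min at room temperature with 10 uM luciferin and 10 uM ATP (pH 7.6 Tris acetate). Firefly luciferase (10 nM final) was then added, and luminescence was read 5 min later. Data normalized to no-enzyme and DMSO controls were Hill-fitted.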"}
{"smiles": "CN(C(=O)Cc1ccccc1)C(CN1CCCC1)c1ccccc1", "note": "(stereo not drawn)", "outcome": "inactive"}
{"smiles": "COC(=O)N1CCN(C(=O)Cc2ccc(Cl)c(Cl)c2)[C@@H](CN2CCCC2)C1", "activity change, negative = inhibition": "2.48%"}
{"smiles": "COC(=O)C1(C)CCC(O)C2(C)c3cc(O)c(C(C)C)cc3C(O)C(OC(C)=O)C12", "note": "(stereo not drawn)", "activity change, negative = inhibition": "0.0309% [at 25.7 µM]"}
{"system": "not listed separately", "test": "Primary fluorescence-based thiol-reactive (MSTI) qHTS assay for identification of artifact compounds. (AID 1845221); note: nearly all actives have a fitted effect of over 65% in size; note: potency is the fitted concentration of half-maximal effect", "conditions": "MSTI thiol-reactivity probe, 1 h; series mostly up to 53.8 µM; activity change, negative = thiol reactive: at the top concentration", "outline": "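Compounds were incubated 1 h at room temperature in the dark with the MSTI probe (4 uM) in PBS pH 7.4, 2% DMSO. Signals were normalized between Acetyl-MSTI and MSTI.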"}
{"smiles": "COC1=CC(=O)O[C@@H](/C=C/c2ccccc2)C1", "activity change, negative = thiol reactive": "16.1%"}
{"smiles": "CN1[C@H]2C[C@H](OC(=O)[C@H](CO)c3ccccc3)C[C@@H]1[C@@H](O)C2", "activity change, negative = thiol reactive": "-4.13%"}
{"smiles": "C=C(C)[C@H]1O[C@H]2CC[C@@]3(C)[C@@](O)(CC[C@H]4[C@@H]5OC(C)(C)[C@H]6C[C@@H]7C(=C)Cc8c(Cl)cc9[nH]c(c5c9c8[C@@]76O)[C@@]43C)[C@]23O[C@@H]3[C@H]1O", "Potency": "6.3 µM (active)"}
{"smiles": "CN1[C@@H]2CC[C@H]1CC(OC(=O)C1C=Nc3ccccc31)C2", "note": "(stereo partly drawn)", "activity change, negative = thiol reactive": "5.4%"}
{"smiles": "O=C(N1CCOCC1)N1CCN(c2ccc(Cl)cc2)CC1", "activity change, negative = thiol reactive": "-6.06%"}
{"smiles": "N#CC(OC1OC(COC2OC(CO)C(O)C(O)C2O)C(O)C(O)C1O)c1ccccc1", "note": "(stereo not drawn)", "activity change, negative = thiol reactive": "9.09% [at 25.6 µM]"}
{"smiles": "CC(CCc1ccc(O)cc1)O[C@@H]1O[C@H](CO[C@H]2OC[C@](O)(CO)[C@H]2O)[C@@H](O)[C@H](O)[C@H]1O", "note": "(stereo partly drawn)", "activity change, negative = thiol reactive": "5.2% [at 25.6 µM]"}
{"smiles": "CC1=C2C(=O)C3[C@@H](CC=C4C[C@@H](O)CC[C@@]43C)[C@@H]2CC[C@]12O[C@@H]1C[C@H](C)CN[C@H]1[C@H]2C", "note": "(stereo partly drawn)", "activity change, negative = thiol reactive": "51.3% [at 25.6 µM]"}
{"smiles": "COC1C(O)C(C)OC(OC2C(CO)O[C@@H](O[C@@H]3CC4CCC5C(CC[C@]6(C)[C@@H](C7=CC(=O)OC7)CC[C@]56O)[C@@]4(C)[C@H](O)C3)C(O)C2O)C1O", "note": "(stereo partly drawn)", "activity change, negative = thiol reactive": "12.5% [at 25.6 µM]"}
{"smiles": "CN(C(=O)Cc1ccccc1)C(CN1CCCC1)c1ccccc1", "note": "(stereo not drawn)", "activity change, negative = thiol reactive": "-23.6%"}
